{
  "source": "the supplement of paper PMC10981050",
  "note": "“And” between values parts separate entries of the source, which are not always exact repeats. Equal values may be shown once. Where a name gives a salt, the structure may show the parent alone.",
  "data": [
    {"system": "K562", "test": "cell viability relative to vehicle control; higher = less cytotoxic", "conditions": "10 µM; SRSF2 genotype: SRSF2 P95H/wt", "outline": "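Four leukaemia lines, as CRISPR-edited mutant clones and isogenic wild-type clones, were tested against Selleck bioactive, kinase and epigenetic probe libraries after removal of identity-inconsistent compounds. Cells were exposed to a single 10 µM dose for 48 h, and CellTiter-Glo luminescence was then read. Viability was calculated relative to the on-plate vehicle control.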", "values": [
      {"smiles": "COc1cc(C=O)c([N+](=O)[O-])cc1OC", "cell viability": "104%"},
      {"smiles": "CCOc1ccccc1OCCN[C@H](C)Cc1ccc(OC)c(S(N)(=O)=O)c1", "note": "[Tamsulosin hydrochloride]", "cell viability": "102% and 97.9%"},
      {"smiles": "O=C1CC(=O)c2c(Cl)c(Cl)c(Cl)c(Cl)c21", "cell viability": "92.3% and 95%"},
      {"smiles": "CO/N=C(\\C(=O)N[C@@H]1C(=O)N2C(C(=O)O)=C(CSC(=O)c3ccco3)CS[C@H]12)c1csc(N)n1", "note": "[Ceftiofur hydrochloride]", "cell viability": "98.4% and 82.1%"},
      {"smiles": "CC1=CC(=O)CC(C)(C)C1=O", "note": "[Ketoisophorone]", "cell viability": "98.4% and 92.1%"},
      {"smiles": "CO[C@@]12[C@H](COC(N)=O)C3=C(C(=O)C(C)=C(N)C3=O)N1C[C@@H]1N[C@@H]12", "note": "[Mitomycin C]", "cell viability": "17.1% and 28%"},
      {"smiles": "O=c1cc(-c2ccc(O)c(O)c2)oc2cc(O)cc(O)c12", "note": "[Luteolin]", "cell viability": "90.8% and 84.6%"},
      {"smiles": "Cc1cc(C2CCCCC2)n(O)c(=O)c1", "note": "[Ciclopirox ethanolamine]", "cell viability": "59.6% and 58.8%"},
      {"smiles": "N[C@@H]1CN(c2c(F)cc3c(=O)c(C(=O)O)cn([C@@H]4C[C@@H]4F)c3c2Cl)CC12CC2", "note": "[Sitafloxacin hydrate]", "cell viability": "103% and 104%"},
      {"smiles": "COCCCN1CCC(NC(=O)c2cc(Cl)c(N)c3c2OCC3)CC1", "note": "[Prucalopride]", "cell viability": "86.4% and 82%"},
      {"smiles": "COc1cc2nc(N3CCCC3)nc(NCCCCCN3CCCC3)c2cc1OC", "cell viability": "2.75% and 3.32%"},
      {"smiles": "O=C(O)c1ccc2c(c1)C(=O)c1ccccc1C2=O", "note": "[Anthraquinone-2-carboxylic Acid]", "cell viability": "100% and 101%"},
      {"smiles": "C[C@@H]1O[C@@H]1P(=O)(O)O", "note": "[fosfomycin tromethamine]", "cell viability": "108% and 107%"},
      {"smiles": "CCCCCCCCCC[C@H](C(=O)O)[C@]1(C(=O)O)CCC(=O)O1", "note": "[Spiculisporic Acid]", "cell viability": "107% and 103%"},
      {"smiles": "CC1(C)CCC2(C(=O)O)C(O)CC3(C)C(=CCC4C5(C)CC(O)C(O)C(C)(CO)C5CCC43C)C2C1", "note": "(stereo not given) [Polygalacic acid]", "cell viability": "103% and 102%"},
      {"smiles": "C[C@H]1[C@H](NC(=O)/C(=N\\OC(C)(C)C(=O)O)c2csc(N)n2)C(=O)N1S(=O)(=O)O", "note": "[Aztreonam (Azactam, Cayston)]", "cell viability": "106% and 99.5%"},
      {"smiles": "C#C[C@]1(O)CC[C@H]2[C@@H]3CCc4cc(O)ccc4[C@H]3CC[C@@]21C", "note": "[Ethinyl Estradiol]", "cell viability": "71.9% and 69.8%"},
      {"smiles": "CC(C)COc1ccc(CNC(=O)N(Cc2ccc(F)cc2)C2CCN(C)CC2)cc1", "note": "[Pimavanserin]", "cell viability": "0.6% and 0.64%"},
      {"smiles": "Oc1cc(O)c2c(c1)OC(c1ccc(O)c(O)c1)C(O)C2", "note": "(single isomer, unassigned; (+)) [(+)-Catechin hydrate]", "cell viability": "103% and 94.1%"},
      {"smiles": "Cc1ccc([C@@H]2O[C@H](CO)[C@@H](O)[C@H](O)[C@H]2O)cc1Cc1ccc(-c2ccc(F)cc2)s1", "note": "[Canagliflozin]", "cell viability": "93.4% and 99.1%"},
      {"smiles": "Nc1ncnc2c1c(-c1cnc3[nH]ccc3c1)nn2C1CCCC1", "cell viability": "6.97% and 21.9%"},
      {"smiles": "COc1ccc(-c2oc3c(CC=C(C)C)c(O)cc(O)c3c(=O)c2O[C@@H]2O[C@@H](C)[C@H](O)[C@@H](O)[C@H]2O)cc1", "note": "[Baohuoside I]", "cell viability": "101% and 98.2%"},
      {"smiles": "OC1CCC(Oc2cccc3cnc(Nc4ccc5nc[nH]c5c4)nc23)CC1", "note": "(stereo not given)", "cell viability": "40.6% and 46.8%"},
      {"smiles": "CC(C)(C)c1[nH]cnc1/C=c1\\[nH]c(=O)/c(=C/c2ccccc2)[nH]c1=O", "note": "[NPI-2358 (Plinabulin)]", "cell viability": "10.3% and 31%"},
      {"smiles": "CN(C)C(=O)c1ccc(S(=O)(=O)c2ccc(NC(=O)C(C)(O)C(F)(F)F)c(Cl)c2)cc1", "note": "(stereo not given)", "cell viability": "75.7% and 74.8%"},
      {"smiles": "CN(C)C(=O)COC(=O)Cc1ccc(OC(=O)c2ccc(NC(=N)N)cc2)cc1", "note": "[Camostat Mesilate (FOY-305)]", "cell viability": "100% and 101%"},
      {"smiles": "C[C@@H]1COC(Nc2ccc3ncnc(Nc4ccc(OCc5nccs5)c(Cl)c4)c3c2)=N1", "note": "[Varlitinib]", "cell viability": "86.5% and 83.2%"},
      {"smiles": "CCOC(=O)[C@H](CCc1ccccc1)N[C@H]1CS[C@H](c2cccs2)CN(CC(=O)O)C1=O", "note": "[Temocapril HCl]", "cell viability": "102% and 101%"},
      {"smiles": "Nc1ccn([C@H]2CC[C@@H](CO)O2)c(=O)n1", "note": "[Zalcitabine]", "cell viability": "111% and 103%"},
      {"smiles": "OCCOCCN1CCN(Cc2cccc(Oc3ccccc3)c2)CC1", "cell viability": "97.6% and 99.2%"},
      {"smiles": "CC(C)[C@H]1CC[C@H](C(=O)N[C@H](Cc2ccccc2)C(=O)O)CC1", "note": "[Nateglinide (Starlix)]", "cell viability": "103% and 101%"},
      {"smiles": "Nc1ccc(O)c(C(=O)O)c1", "note": "[Mesalamine (Lialda)]", "cell viability": "94.9% and 87.4%"},
      {"smiles": "NCCCCCN", "note": "[Cadaverine]", "cell viability": "104% and 94%"},
      {"smiles": "CN[C@@H](C)C(=O)N[C@H](C(=O)N1CCC[C@H]1c1nc(C(=O)c2ccc(F)cc2)cs1)C1CCCCC1", "cell viability": "84.3% and 92.2%"},
      {"smiles": "Nc1[nH]c(=O)ncc1Br", "note": "[5-Bromocytosine]", "cell viability": "102% and 99.4%"},
      {"smiles": "COc1nc(C)cnc1NS(=O)(=O)c1cccnc1-c1ccc(-c2nnco2)cc1", "note": "[Zibotentan (ZD4054)]", "cell viability": "98.4% and 103%"},
      {"smiles": "CC(=CCNc1ncnc2nc[nH]c12)CO", "note": "[Trans-Zeatin]", "cell viability": "100% and 95.4%"},
      {"smiles": "CCCCCCCCOc1ccccc1C(=O)Nc1ccc(C(=O)OCC[N+](C)(CC)CC)cc1", "note": "[Otilonium Bromide]", "cell viability": "78.5% and 92%"},
      {"smiles": "CCCCCCCC/C=C\\CCCCCCCCCCCC(=O)O", "note": "[Erucic acid]", "cell viability": "99.7% and 96.1%"},
      {"smiles": "C=C1C(=O)[C@]23[C@H](O)[C@H]1CC[C@H]2[C@@]12CO[C@]3(O)[C@@H](O)[C@@H]1C(C)(C)CC[C@@H]2O", "note": "[Oridonin (Isodonol)]", "cell viability": "26.2% and 29.8%"}
    ]}
  ]
}
